This passage reports inhibition results from ChEMBL document CHEMBL3433997, “St. Jude Leishmania screening dataset” (2016).

Usually inhibition stands for the drop in the measured response relative to a control, in per cent.

The target in this test is Glucose transporter (Leishmania mexicana) (UniProt O61059). The test can be described thus: ST_JUDE_LEISH: Cytotoxicity at 2uM final concentration against transgenic Leishmania Mexicana promastigotes LmGT2 that are glucose transport deficient and complemented with the L. Mexicana glucose transporter 2. Activity is measured by DNA content using SYBR green in vitro. The class given is functional.
In the case of `CCCc1cc(OC)c(CC2c3cc(O)c(C)cc3CCN2C)cc1OC` (stereo not given), the inhibition stood at 3.59%.

In the case of `Cc1cc(C2CCN(CCCCNC(=O)c3ccc(NC(=O)c4ccc(Cl)cc4)cc3)CC2)c(C)cc1OC(C)C`, the inhibition was -1.68%.

Turning to `Clc1ncnc2scc(-c3ccc(Br)cc3)c12`, the inhibition was determined as 3.52%. Then `O=C(c1ccc(Cl)cc1)C1CCN(CCCOc2ccc3c(c2)CCNCC3)CC1`, with 0.17%; and `CC1CN(c2cc(=O)n(Cc3ccc(NC(=O)Nc4ccc(-c5ccccc5)cc4)cc3)cn2)CC(C)N1` (stereo not given), with -0.75%. As to `Fc1ccc(-c2nc(NCc3cccc(C(F)(F)F)c3)nn2-c2cccc(C(F)(F)F)c2)cc1C(F)(F)F`, the inhibition came out at 2.56%. For the compound `O=C(NCCCc1ccccc1)c1csc(C2CCCN(C(=O)c3ccc(O)c(-c4cccc5ccccc45)c3)C2)n1` (stereo not given), the inhibition is -0.59%.

As for `CN1CCCC(CN2CCN(Cc3cccc(-c4ccc(-c5nc6cc(C(F)(F)F)ccc6[nH]5)cc4)c3)CC2)C1` (stereo not given), the inhibition was 1.86%.

Regarding `COc1cc(CCCOc2c(N)nc(N)nc2N)cc(OC)c1OC`, the inhibition is 3.79%. For `COc1ccc(Cl)cc1-c1nc(C(=O)NCCN2CCCCC2)c(C(C)C)s1`, the inhibition stood at 3.06%.

In the case of `CC(Nc1cc(-c2ccccn2)nc(-c2ccccn2)n1)c1ccccc1` (stereo not given), the inhibition is 17.5%. On to `Cc1cc(Cl)c(S(=O)(=O)N(C)c2ccccc2)cc1OCC(=O)NC1CCCCC1`, for which the inhibition came to 2.02%. `CN(C)CCN(C)Cc1cccc(-c2ccc3c(Nc4ccc(F)cc4Cl)ccnc3c2)c1`: the inhibition came out at 12.7%. As to `O=C(COc1ccccc1)Nn1cnc2ccccc21`, the inhibition is 0.3%.

Regarding `OC(CNCc1ccccc1Oc1ccccc1)c1cc(Br)cs1` (stereo not given), the inhibition stood at 3.26%.

As to `O=S(=O)(NCCN1CCCC1)c1ccc(-c2ccc(CNC3Cc4ccccc4C3)cc2)cc1F`, the inhibition was 5.36%. Consider `OCC1CCCCN1Cc1cccc(-c2cccc(-c3nc4ccccc4[nH]3)c2)c1` (stereo not given), for which the inhibition amounted to 4.46%. `CCOC(=O)c1cn(CC)c2cc(OCc3ccccc3)ccc2c1=O`: the inhibition amounted to 4.59%. Regarding `COc1ccc(Nc2nccc(NCC(O)c3cccc(C(F)(F)F)c3)n2)cc1` (stereo not given), the inhibition is -1.44%. On to `O=C1Nc2cccc3c2C1(CCCCN1CCC(c2c(-c4ccccc4)[nH]c4ccccc24)CC1)CCC3` (stereo not given), for which the inhibition was -0.14%. Take `N#CC(c1ccc(Br)cc1)c1ccc2c(C(F)(F)F)cc(C(F)(F)F)nc2n1` (stereo not given): the inhibition was 0.48%. For `O=C(Cn1c(CCc2cccc(F)c2F)cc(=O)c2ccccc21)N(CCN1CCCCC1)Cc1ccc(-c2ccc(C(F)(F)F)cc2)cc1`, the inhibition stood at 3.76%.

On to `CC1(C)CCCN(c2ncc(-c3cccc(CNCc4ccccc4O)c3)cn2)C1`, for which the inhibition came to 3.18%. With `Oc1ccc(CCNc2nc(NCCCOc3cccc(CN4CCCCC4)c3Cl)nc(N3CCNCC3)n2)cc1`, the inhibition is 3.74%. Consider `CN(C)CCCNCCS(=O)(=O)c1cccc(Nc2ccc(-c3cccc(N(C)C)c3)cn2)c1`, for which the inhibition is 1.78%. For the compound `CC1CCCN(c2ccc(NC(=O)c3cccs3)cc2[N+](=O)[O-])C1` (stereo not given), the inhibition was -1.43%.

Regarding `CO/C(=C\C=C\c1cc2cc(Cl)c(Cl)cc2[nH]1)C(=O)NCCCN1CCC(c2ccccc2)CC1`, the inhibition came out at 1.33%. As to `COc1ccc2[nH]c(C)cc(=NN=Cc3ccccc3)c2c1`, the inhibition was -0.26%.

Consider `COc1ccc(NC(=O)NC2CCN(CCCOc3ccnc4cc(Cl)ccc34)C2)cc1OC` (stereo not given), for which the inhibition is -0.69%. Consider `C[C@H](Cc1ccc(C[C@@H](C)NCC(O)c2cc(Cl)c(N)c(Cl)c2)cc1)NCC(O)c1cc(Cl)c(N)c(Cl)c1` (stereo not given in full), for which the inhibition came out at 1.14%.

For the compound `O=C(NCc1cccc(F)c1)Nc1ccc(-c2ccc(-c3nc4cc(C(F)(F)F)ccc4[nH]3)cc2)cc1`, the inhibition was 1.77%.

`COc1cc2nccc(Nc3ccc(OCc4ccc(NC(C)=O)cc4)cc3)c2cc1OC`: the inhibition came out at 2.65%.

Turning to `CCOc1ccc(-c2nonc2NC(=O)c2ccccc2F)cc1OCC`, the inhibition came out at 1.47%. In the case of `OC(CNC1CCCCC1)Cn1c2ccc(I)cc2c2cc(I)ccc21` (stereo not given), the inhibition is 1.17%. `C=CCOc1ccc(-c2c(C)[nH]c(C)c(Br)c2=O)cc1`: the inhibition is -0.17%. To `C[C@@H]([C@@H](CCCc1ccc(Cl)cc1)C(=O)N[C@H](C(=O)Nc1cccnc1)C(C)(C)C)N(O)C=O` belongs 1.52%; to `N#Cc1cccc(/C=C/C(=O)NC2CCC(CCN3CCc4ccc(-c5cnccn5)cc4CC3)CC2)c1` (stereo not given), 7.56%; to `CCN(CC)CCOc1ccc(C(O)(C#CC(O)(c2ccc(OCCN(CC)CC)cc2)c2ccc([N+](=O)[O-])cc2)c2ccc([N+](=O)[O-])cc2)cc1` (stereo not given), 4.31%. As for `CC(C)(C)c1ccc(NC(=O)c2cccc(CN3CCCN(Cc4ccc(F)cc4)CC3)c2)cc1`, the inhibition is 1.15%. Take `Nc1c2c(nc3ccc(C(=O)Nc4ccccc4)cc13)CCCC2`: the inhibition was determined as 3.87%.
